Outcome data for five molecules are collected here from PubChem BioAssay AID1495 (Sanford-Burnham Center for Chemical Genomics, 2009).

Potency and affinity values are given separately. Active and inactive are the calls of the source.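 Rule for the calls: active = calorimetric dissociation constant under 10 µM against either the substrate-binding domain or full-length DnaK; inactive = the rest.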

In the assay the target is Chaperone protein DnaK (Escherichia coli) (UniProt C3TRK2). Description: DnaK beta-domain binding affinity, SAR follow-up, orthogonal assay for DnaK modulator project, biophysical, isothermal titration calorimetry, full-length DnaK (AID 1495). The settings on record: purified DnaK. (In general: ITC needs no label: the signal is the heat of the interaction.)
Take `Cc1ccc(CNC(=O)c2ccc([N+](=O)[O-])o2)cc1`: the outcome was inactive.

For the molecule `Cc1ccc(C(=O)NCc2ccc(Cl)cc2)o1`, the call was inactive.

On to `Cc1ccc(C(=O)NCc2ccc(F)cc2)o1`, for which the outcome was inactive.

Turning to `O=C(Nc1ncc2ccccc2n1)c1cccs1`, the molecule was called active.

On to `O=C(NCc1ccccc1F)c1cccs1`, for which the molecule was called inactive.
